In the supplement of paper PMC10849652:
Targets with a hit are over-represented here; the source holds about 7,900 in all. About 0.6% of all pairs of compound and target were hits. Unmarked numbers belong to inactive results.

What was measured:
Assay in all cases: log2 fold change, soluble protein after heating vs DMSO (PISA); higher = thermal stabilisation; K562 cells, 10 uM, 30 min; active = over 0.2 and 3.5 SD of the protein, either way, in both replicates (recomputed)
[1] = compound: C#Cc1cccc(Nc2ncnc3cc(OCCOC)c(OCCOC)cc23)c1 [erlotinib]
Outline: (§1)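 For each measurement, 10 μM compound was applied for 30 min to K562 cells at 2×10^6 cells/mL. Aliquots were heated for 3 min across 48°C-58°C, pooled, and extracted in PBS with 0.5% NP-40 at 4°C; the supernatant after 21,000xg for 90 min was soluble protein. This was quantified by TMTpro 16plex LC-MS/MS with channel sums equalised, and thermal stability was reported relative to control samples from duplicates, on a log2 fold-change scale.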

[2] = compound: C/C(=N\NC(=O)C1=CC(=CC=C1)S(=O)(=O)N2CCOCC2)/C3=C(C=CC(=C3)Cl)O
Outline: as §1

[3] = compound: C1=CC(=C(C=C1Cl)C2=NC3=NC=CN=C3C(=N2)NC4=CC=NC=C4)F
Outline: as §1

[4] = compound: C1=CC(=CC=C1C2=NC3=C(N2)C=C(C=C3)C(=O)N)OC4=CC=C(C=C4)Cl
Outline: as §1

[5] = compound: C1=CC2=C(C=CC(=C2)/C=C\3/C(=O)NC(=NCC4=CC=CS4)S3)N=C1
Outline: as §1

[6] = compound: C1=CC2=NC=CN=C2C=C1/C=C/3\C(=O)NC(=O)S3
Outline: as §1

[7] = compound: C1=CC=C(C=C1)C2=NC(=C(N2)C3=CC=NC=C3)C4=CC(=C(C=C4)Cl)O
Outline: as §1

[8] = compound: C1=CC=C2C(=C1)C3=NNC4=CC=CC(=C43)C2=O
Outline: as §1

[9] = compound: C1CCN(C1)C(=O)NC2=CC=CC(=C2)NC3=NC=C(C(=N3)NCCC4=CN=CN4)Br
Outline: as §1

[10] = compound: C1CN(CCC1(CC2=CC=C(C=C2)Cl)N)C3=NC=NC4=C3C=CN4
Outline: as §1

[11] = compound: C1COCCN1CCN2C3=CC=CC=C3N=C2NC(=O)C4=CC(=CC=C4)[N+](=O)[O-] [IRAK-1-4 Inhibitor I]
Outline: as §1

[12] = compound: C=CC(=O)N1CCC[C@@H](n2nc(-c3ccc(Oc4ccccc4)cc3)c3c(N)ncnc32)C1 [ibrutinib]
Outline: as §1

[13] = compound: CC(=O)c1cnc2ccc(-c3cc(Cl)c(O)c(Cl)c3)nc2c1N[C@H]1CC[C@H](CN(C)C)CC1
Outline: as §1

[14] = compound: CC(C)(C)Cn1c(N)nc2ccc(-c3[nH]c(C(C)(C)C)nc3-c3ccc(F)cc3)nc21 [ralimetinib]
Outline: as §1

[15] = compound: CC(C)(O)CC(=O)NCCn1ccc2ncnc(Nc3ccc(Oc4cccc(C(F)(F)F)c4)c(Cl)c3)c21
Outline: as §1

[16] = compound: CC(C)C1=C2N=C(C=C(N2N=C1)NCC3=CC=CC=C3)NCCCCCCN
Outline: as §1

[17] = compound: CC(C)C[C@@H](C=O)NC(=O)[C@H](CC(C)C)NC(=O)[C@H](CC(C)C)NC(=O)OCc1ccccc1
Outline: as §1

[18] = compound: CC(C)N(C[C@H]1O[C@@H](n2cnc3c(N)ncnc32)[C@H](O)[C@@H]1O)[C@H]1C[C@@H](CCc2nc3cc(C(C)(C)C)ccc3[nH]2)C1 [pinometostat]
Outline: as §1

[19] = compound: CC1=C(C(CC(=O)N1)C2=CC=C(C=C2)C(F)(F)F)C(=O)NC3=C(C=C4C(=C3)C=NN4)F
Outline: as §1

[20] = compound: CC1=C(C2=C(C=C1)C(=O)C3=CC=CC=C3N2CCCN)C
Outline: as §1

UniProt Q14004, sequence (Q14004 whole entry, looked up): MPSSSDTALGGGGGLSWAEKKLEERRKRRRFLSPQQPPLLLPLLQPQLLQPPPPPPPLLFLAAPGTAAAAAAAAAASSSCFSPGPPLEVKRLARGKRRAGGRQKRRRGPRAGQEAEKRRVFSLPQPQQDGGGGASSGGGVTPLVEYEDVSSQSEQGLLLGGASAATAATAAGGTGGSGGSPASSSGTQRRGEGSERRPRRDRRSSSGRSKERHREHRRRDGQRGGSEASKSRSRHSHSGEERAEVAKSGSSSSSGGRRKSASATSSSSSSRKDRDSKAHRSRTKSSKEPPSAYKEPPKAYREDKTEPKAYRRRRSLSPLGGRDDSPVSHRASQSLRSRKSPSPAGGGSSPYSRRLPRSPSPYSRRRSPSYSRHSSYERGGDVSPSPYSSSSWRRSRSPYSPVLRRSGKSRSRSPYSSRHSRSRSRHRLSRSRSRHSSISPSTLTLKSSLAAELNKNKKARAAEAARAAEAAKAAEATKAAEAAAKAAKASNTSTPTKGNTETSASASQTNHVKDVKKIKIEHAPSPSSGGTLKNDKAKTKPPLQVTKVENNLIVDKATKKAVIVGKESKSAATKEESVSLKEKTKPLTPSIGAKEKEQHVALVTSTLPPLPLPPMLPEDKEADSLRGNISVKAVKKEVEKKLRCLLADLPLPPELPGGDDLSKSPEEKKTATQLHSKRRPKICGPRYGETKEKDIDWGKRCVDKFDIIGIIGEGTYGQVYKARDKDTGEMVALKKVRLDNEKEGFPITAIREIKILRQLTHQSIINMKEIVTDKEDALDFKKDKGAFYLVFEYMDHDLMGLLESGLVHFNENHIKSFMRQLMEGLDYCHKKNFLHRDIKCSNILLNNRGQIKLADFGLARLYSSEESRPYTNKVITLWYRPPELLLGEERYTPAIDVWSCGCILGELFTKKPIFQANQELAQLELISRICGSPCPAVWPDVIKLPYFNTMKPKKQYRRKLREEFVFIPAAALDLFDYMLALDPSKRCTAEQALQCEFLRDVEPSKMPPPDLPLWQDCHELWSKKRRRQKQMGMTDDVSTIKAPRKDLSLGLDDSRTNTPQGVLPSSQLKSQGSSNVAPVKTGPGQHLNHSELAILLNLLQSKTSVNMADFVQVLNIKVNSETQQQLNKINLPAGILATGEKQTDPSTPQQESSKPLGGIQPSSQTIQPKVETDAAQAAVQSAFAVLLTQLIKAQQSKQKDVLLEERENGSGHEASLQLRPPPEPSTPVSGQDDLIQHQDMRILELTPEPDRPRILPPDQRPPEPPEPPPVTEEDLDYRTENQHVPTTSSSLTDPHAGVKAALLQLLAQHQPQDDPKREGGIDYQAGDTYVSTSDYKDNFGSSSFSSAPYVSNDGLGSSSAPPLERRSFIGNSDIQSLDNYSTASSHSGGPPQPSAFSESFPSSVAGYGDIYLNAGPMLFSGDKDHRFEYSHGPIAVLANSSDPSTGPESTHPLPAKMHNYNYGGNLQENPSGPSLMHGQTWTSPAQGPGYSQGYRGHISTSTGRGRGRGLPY
UniProt Q8IWY9, sequence (Q8IWY9 whole entry, looked up): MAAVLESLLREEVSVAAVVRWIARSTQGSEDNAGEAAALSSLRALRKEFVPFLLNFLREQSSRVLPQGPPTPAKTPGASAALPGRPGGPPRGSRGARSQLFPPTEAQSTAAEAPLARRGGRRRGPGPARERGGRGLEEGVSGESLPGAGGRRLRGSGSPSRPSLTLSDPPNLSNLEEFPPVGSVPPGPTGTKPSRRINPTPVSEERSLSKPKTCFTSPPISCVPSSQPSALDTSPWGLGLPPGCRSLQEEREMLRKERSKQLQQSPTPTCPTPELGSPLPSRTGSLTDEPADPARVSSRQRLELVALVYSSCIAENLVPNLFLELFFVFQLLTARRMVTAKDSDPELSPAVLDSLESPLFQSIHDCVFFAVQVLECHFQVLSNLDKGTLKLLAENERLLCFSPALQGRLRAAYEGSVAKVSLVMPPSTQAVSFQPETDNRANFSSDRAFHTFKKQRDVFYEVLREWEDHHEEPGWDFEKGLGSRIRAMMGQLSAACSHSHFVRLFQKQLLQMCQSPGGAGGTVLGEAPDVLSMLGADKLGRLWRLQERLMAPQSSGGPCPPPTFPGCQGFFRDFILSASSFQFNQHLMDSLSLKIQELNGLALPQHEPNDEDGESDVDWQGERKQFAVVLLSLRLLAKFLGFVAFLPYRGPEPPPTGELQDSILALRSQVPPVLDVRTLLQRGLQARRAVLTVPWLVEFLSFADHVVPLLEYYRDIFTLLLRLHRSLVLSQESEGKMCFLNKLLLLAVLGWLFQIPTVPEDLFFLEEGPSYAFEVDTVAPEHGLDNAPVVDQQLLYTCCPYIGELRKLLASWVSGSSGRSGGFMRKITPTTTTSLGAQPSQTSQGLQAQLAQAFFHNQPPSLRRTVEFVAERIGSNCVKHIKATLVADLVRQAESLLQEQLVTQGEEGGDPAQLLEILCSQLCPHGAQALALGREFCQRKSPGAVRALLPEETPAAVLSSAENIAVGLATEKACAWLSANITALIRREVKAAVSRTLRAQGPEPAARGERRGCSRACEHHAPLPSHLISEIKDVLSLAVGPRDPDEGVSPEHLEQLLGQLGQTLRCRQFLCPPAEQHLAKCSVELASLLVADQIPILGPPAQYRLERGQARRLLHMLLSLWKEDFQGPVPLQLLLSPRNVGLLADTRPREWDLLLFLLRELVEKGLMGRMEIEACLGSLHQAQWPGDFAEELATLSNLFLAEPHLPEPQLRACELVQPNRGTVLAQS
UniProt P60033, sequence (P60033 whole entry, looked up): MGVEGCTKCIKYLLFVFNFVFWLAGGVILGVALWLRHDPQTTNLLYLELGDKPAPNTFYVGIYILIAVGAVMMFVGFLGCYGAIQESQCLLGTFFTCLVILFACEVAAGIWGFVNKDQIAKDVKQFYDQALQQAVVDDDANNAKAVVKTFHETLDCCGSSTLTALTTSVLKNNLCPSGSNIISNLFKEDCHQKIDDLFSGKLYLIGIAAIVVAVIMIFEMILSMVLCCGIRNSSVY
UniProt Q96CF2, sequence (Q96CF2 whole entry, looked up): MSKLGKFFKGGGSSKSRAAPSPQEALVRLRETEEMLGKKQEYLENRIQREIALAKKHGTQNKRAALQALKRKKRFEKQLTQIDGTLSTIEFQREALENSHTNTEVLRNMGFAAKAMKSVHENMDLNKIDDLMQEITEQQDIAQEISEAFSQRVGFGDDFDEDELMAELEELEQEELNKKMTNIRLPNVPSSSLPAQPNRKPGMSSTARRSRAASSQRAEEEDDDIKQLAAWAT
UniProt A6NHX0, sequence (A6NHX0 whole entry, looked up): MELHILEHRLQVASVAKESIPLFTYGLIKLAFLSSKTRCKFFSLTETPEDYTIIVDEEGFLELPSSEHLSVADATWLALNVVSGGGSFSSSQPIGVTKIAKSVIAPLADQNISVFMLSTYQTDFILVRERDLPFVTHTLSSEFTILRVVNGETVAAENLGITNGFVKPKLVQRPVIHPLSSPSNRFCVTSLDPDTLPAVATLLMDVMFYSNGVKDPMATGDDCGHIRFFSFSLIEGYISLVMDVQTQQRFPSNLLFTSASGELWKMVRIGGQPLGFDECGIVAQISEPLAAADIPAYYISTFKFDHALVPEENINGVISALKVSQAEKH
UniProt Q9Y6H1, sequence (Q9Y6H1 whole entry, looked up): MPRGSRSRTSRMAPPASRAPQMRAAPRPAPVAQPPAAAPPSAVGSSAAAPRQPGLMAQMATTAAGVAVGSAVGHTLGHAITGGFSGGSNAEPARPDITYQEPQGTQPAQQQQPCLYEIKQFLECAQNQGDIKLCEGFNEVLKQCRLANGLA
UniProt Q5T6V5, sequence (Q5T6V5 whole entry, looked up): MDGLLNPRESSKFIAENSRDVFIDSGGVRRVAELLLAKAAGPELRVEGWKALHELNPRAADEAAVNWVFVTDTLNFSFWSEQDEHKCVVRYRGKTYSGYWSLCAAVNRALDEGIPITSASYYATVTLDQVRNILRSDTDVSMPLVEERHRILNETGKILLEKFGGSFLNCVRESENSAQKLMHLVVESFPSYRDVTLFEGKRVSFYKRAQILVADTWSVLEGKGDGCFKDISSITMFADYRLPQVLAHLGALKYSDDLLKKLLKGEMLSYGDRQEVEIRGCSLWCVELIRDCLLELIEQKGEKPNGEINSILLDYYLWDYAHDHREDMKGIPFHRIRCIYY
UniProt Q70SY1, sequence (Q70SY1 whole entry, looked up): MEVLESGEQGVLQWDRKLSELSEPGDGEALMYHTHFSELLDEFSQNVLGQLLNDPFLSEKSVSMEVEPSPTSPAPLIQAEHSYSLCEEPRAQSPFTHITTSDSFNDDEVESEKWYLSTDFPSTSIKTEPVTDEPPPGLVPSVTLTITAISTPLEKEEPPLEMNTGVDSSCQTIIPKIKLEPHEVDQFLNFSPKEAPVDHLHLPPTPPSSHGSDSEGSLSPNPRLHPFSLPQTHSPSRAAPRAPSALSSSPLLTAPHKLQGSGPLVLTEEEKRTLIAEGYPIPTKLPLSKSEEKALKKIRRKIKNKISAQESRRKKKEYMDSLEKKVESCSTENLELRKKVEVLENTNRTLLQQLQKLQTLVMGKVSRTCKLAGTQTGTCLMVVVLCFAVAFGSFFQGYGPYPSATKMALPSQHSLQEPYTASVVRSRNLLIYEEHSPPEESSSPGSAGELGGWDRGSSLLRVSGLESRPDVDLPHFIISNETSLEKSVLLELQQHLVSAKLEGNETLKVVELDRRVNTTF
UniProt Q8N1A6, sequence (Q8N1A6 whole entry, looked up): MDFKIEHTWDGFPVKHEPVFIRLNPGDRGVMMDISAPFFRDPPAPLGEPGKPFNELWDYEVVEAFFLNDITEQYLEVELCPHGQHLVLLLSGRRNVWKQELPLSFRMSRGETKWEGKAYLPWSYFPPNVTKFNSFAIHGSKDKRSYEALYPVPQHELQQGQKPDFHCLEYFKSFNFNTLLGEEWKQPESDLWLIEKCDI
UniProt Q99653, sequence (Q99653 whole entry, looked up): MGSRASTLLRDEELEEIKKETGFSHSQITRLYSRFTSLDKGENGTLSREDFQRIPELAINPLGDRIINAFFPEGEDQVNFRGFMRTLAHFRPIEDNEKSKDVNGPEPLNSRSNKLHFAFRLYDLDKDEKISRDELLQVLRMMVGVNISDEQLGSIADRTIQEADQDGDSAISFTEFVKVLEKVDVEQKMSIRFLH

Target | log2 fold change [1] | log2 fold change [2] | log2 fold change [3] | log2 fold change [4] | log2 fold change [5] | log2 fold change [6] | log2 fold change [7] | log2 fold change [8] | log2 fold change [9] | log2 fold change [10] | log2 fold change [11] | log2 fold change [12] | log2 fold change [13] | log2 fold change [14] | log2 fold change [15] | log2 fold change [16] | log2 fold change [17] | log2 fold change [18] | log2 fold change [19] | log2 fold change [20]
CDAN1 (UniProt Q8IWY9) | -0.031 | 0.048 | -0.171 | -0.011 | 0.039 | 0.066 | 0.019 | -0.057 | 0.109 | 0.03 | 0.057 | -0.001 | -0.044 | -0.036 | -0.168 | -0.051 | -0.006 | 0.026 | 0.009 | -0.398 (active)
CLSPN (UniProt Q9HAW4) | -0.09 | -0.022 | -0.024 | 0.02 | -0.035 | 0.032 | -0.062 | -0.027 | -0.083 | 0.033 | 0.028 |  | -0.04 | -0.033 | 0.038 | -0.062 | 0.124 | -0.018 | 0.009 | -0.541 (active)
C4orf33 (UniProt Q8N1A6) | -0.026 | 0.023 | 0.052 | 0.138 | 0.072 | -0.287 (active) | -0.092 | 0.016 | 0.017 | 0.06 | 0.038 | 0.137 | -0.049 | -0.073 | 0.005 | -0.076 | 0.032 | 0 | -0.01 | -0.03
CAD (UniProt P27708) | -0.083 | 0.042 | -0.014 | -0.003 | 0.125 | -0.011 | 0.057 | -0.063 | 0.013 | 0.046 | -0.064 | 0.008 | -0.402 (active) | -0.06 | -0.168 | 0.029 | 0.021 | 0.028 | 0.03 | 0.272 (active)
CAB39L (UniProt Q9H9S4) | -0.026 | -0.001 | -0.088 | 0.065 | 0.042 | 0.015 | 0.007 | -0.117 | -0.068 | -0.306 | 0.018 | 0.001 | -0.126 | 0.057 | -0.152 | -0.024 | 0.032 | 0.102 |  | -0.483
CD81 (UniProt P60033) | -0.065 | 0.033 | 0.059 | 0.039 | -0.065 | 0.059 | 0.013 | -0.043 | 0.098 | 0.206 | 0.027 | 0.007 | -0.026 | -0.045 | -0.018 | 0.33 | -0.122 | -0.05 | 0.004 | -0.01
CASTOR2 (UniProt A6NHX0) | -0.026 | 0.117 | 0.013 | 0.018 | -0.031 | 0.017 | 0.029 | -0.017 | -0.065 | -0.002 | 0.078 | 0.046 | 0.008 | -0.006 | 0.016 | 0.031 | 0.046 | -0.013 | -0.004 | 0.019
CREB3L2 (UniProt Q70SY1) | 0.424 | 0.104 | 0.057 | -0.264 | 0.113 | -0.174 | -0.1 | -0.045 | -0.206 | 0.173 | 0.055 | 0.168 | -0.108 | -0.01 | -0.08 | 0.322 | 0.607 | -0.193 | -0.058 | 0.074
CHP1 (UniProt Q99653) | -0.022 | 0.024 | 0.097 | 0.012 | -0.056 | 0.008 | 0.287 (active) | 0.006 | -0.07 | 0.091 | 0.091 | -0.024 | 0.001 | 0.145 | -0.017 | 0.017 | -0.061 | -0.02 | -0.017 | -0.047
CHMP4C (UniProt Q96CF2) | 0.036 | 0.06 | 0.476 (active) | -0.025 | 0.054 | 0.134 | -0.064 | -0.043 | 0.058 | 0.034 | 0.097 | -0.022 | -0.028 | -0.087 | -0.018 | -0.099 | 0.039 | -0.095 | 0.021 | -0.019
CHCHD2 (UniProt Q9Y6H1) | -0.083 | 0.107 | 0.092 | 0.049 | 0.028 | 0.032 | -0.028 | 0.098 | 0.003 | -0.001 | 0.009 | 0.067 | 0.022 | -0.035 | -0.017 | 0.095 | -0.071 | -0.068 | 0.144 | -0.004
COQ7 (UniProt Q99807) | 0.082 | -0.014 | 0.075 | 0.023 | -0.005 | 0.068 | -0.024 | -0.009 | 0.02 | 0.052 | 0.08 | 0.021 | -0.064 | -0.03 | 0.01 | -0.034 | 0 | -0.016 | -0.018 | -0.035
CBS (UniProt P35520) | 0.014 | -0.031 | 0.039 | -0.014 | -0.026 | 0.013 | -0.03 | 0.052 | 0.025 | 0.042 | 0.044 | -0.007 | 0.008 | -0.01 | 0.027 | 0.036 | -0.013 | -0.048 | 0.034 | 0.001
CDK13 (UniProt Q14004) | -0.064 | 0.039 | -0.147 | 0.028 | -0.126 | -0.014 | -0.012 | -0.212 | -0.006 | -0.129 | -0.05 | 0.024 | -0.52 (active) | 0.199 | 0.031 | -0.171 | 0.081 | 0.043 | 0.013 | -0.017
C9orf64 (UniProt Q5T6V5) | 0.046 | 0.142 | 0.009 | 0.065 | 0.117 | 0.017 | 0.054 | -0.037 | -0.001 | -0.039 | -0.041 | -0.03 | -0.019 | -0.018 | -0.181 | -0.288 | 0.012 | 0.053 | 0.02 | -0.097
